For part of these data: Potency and affinity values are given separately. Calls of active or inactive are those of the source. Unless noted, the rule behind the calls is not given here.
Columns and labels:
[1] = antimalarial activity against Dd2 strain (AID 2302;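 active = growth inhibition above 50% at the single 2 µM test dose, taken to imply half-maximal potency below 2 µM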;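 note: 0% = DMSO untreated growth and 100% = chloroquine plus artemisinin killed control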); conditions: P. falciparum Dd2 in RBCs, LDH growth readout, 72 h; at 2 µM; stronger effect = higher value
[2] = human hepatoma cell viability loss – ATP luminescence, cytotoxicity control for P. falciparum antimalarial project, primary screen (AID 2303;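 active = inhibition above 50%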;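 note: 0% = DMSO wells and 100% = digitonin-killed cells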); conditions: HepG2 viability, 24-48 h, at 10 µM, stronger effect = higher value
[3] = target: L-lactate dehydrogenase (Plasmodium falciparum (isolate CDC / Honduras)) (UniProt Q27743); experiment: PfLDH activity inhibition – cell lysate, 3D7 strain, counter-screen for P. falciparum growth inhibition project (AID 2304);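 note: 0% = vehicle and 100% = reference inhibitor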; conditions: P. falciparum 3D7 crude extract, LDH APAD/NBT absorbance; at 2 µM; stronger effect = higher value
[4] = inhibition of 3D7 malaria parasite growth – strain 3D7 (AID 2306);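 note: 0% = DMSO wells and 100% = chloroquine plus artemisinin control wells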; conditions: P. falciparum 3D7 erythrocytic growth, LDH absorbance, 72 h; at 2 µM; stronger effect = higher value
[5] = target: Calcium-dependent protein kinase 1 (Plasmodium falciparum (isolate 3D7)) (UniProt P62344); experiment: PfCDPK1 kinase inhibitors, biochemical, TCAMS library (AID 1159585; cut-off not given, nearly all actives have IC50 up to about 0.98 µM;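 note: inhibitors leave more ATP so luminescence rises with inhibition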); conditions: recombinant PfCDPK1, Kinase-Glo ATP depletion luminescence
[6] = target: Plasmodium falciparum protein kinase 6 (PK6, PF3D7_1337100) (UniProt Q8IDW1); experiment: PfPK6 kinase inhibitors, biochemical, TCAMS library (AID 1159586); conditions: recombinant PfPK6, Kinase-Glo ATP depletion luminescence
[7] = target: Protein kinase 7 (PK7), Plasmodium falciparum 3D7 (PF3D7_0213400) (UniProt Q7YTF7); experiment: inhibition of Plasmodium PK7 catalytic activity – biochemical, TCAMS antimalarial set, Kinase-Glo luminescence (AID 1159587); conditions: recombinant PfPK7, Kinase-Glo ATP depletion luminescence
[8] = target: Calcium-dependent protein kinase 4 (Plasmodium falciparum (isolate 3D7)) (UniProt Q8IBS5); experiment: PfCDPK4 kinase inhibitors, biochemical, TCAMS library (AID 1159588; cut-off not given, nearly all actives have IC50 up to about 0.91 µM); conditions: recombinant PfCDPK4, Kinase-Glo ATP depletion luminescence
Calcium-dependent protein kinase 4 (Plasmodium falciparum (isolate 3D7)), sequence (Q8IBS5 whole entry, looked up): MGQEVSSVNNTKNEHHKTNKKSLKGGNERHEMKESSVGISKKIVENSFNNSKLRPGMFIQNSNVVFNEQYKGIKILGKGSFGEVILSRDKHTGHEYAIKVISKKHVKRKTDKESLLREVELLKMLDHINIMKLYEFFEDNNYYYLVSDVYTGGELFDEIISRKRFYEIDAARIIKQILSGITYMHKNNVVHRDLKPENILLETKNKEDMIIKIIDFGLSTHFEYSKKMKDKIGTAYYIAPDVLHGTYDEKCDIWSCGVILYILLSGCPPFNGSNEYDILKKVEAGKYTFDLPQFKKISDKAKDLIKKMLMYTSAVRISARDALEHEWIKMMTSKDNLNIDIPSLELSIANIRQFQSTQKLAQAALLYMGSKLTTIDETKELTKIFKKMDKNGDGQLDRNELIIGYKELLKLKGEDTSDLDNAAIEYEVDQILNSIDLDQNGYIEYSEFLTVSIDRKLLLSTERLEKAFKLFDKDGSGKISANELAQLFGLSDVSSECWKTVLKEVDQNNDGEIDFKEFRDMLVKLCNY

Plasmodium falciparum protein kinase 6 (PK6, PF3D7_1337100), sequence (Q8IDW1 1-305): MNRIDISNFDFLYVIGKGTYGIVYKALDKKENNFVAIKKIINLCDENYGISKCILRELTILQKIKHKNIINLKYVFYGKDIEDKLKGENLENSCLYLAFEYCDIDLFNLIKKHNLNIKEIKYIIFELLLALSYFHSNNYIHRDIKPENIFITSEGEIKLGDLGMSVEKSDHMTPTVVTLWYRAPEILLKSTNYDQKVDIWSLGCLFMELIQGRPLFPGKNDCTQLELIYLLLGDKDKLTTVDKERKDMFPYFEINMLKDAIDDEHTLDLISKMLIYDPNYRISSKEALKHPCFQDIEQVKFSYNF
Calcium-dependent protein kinase 1 (Plasmodium falciparum (isolate 3D7)), sequence (P62344 whole entry, looked up): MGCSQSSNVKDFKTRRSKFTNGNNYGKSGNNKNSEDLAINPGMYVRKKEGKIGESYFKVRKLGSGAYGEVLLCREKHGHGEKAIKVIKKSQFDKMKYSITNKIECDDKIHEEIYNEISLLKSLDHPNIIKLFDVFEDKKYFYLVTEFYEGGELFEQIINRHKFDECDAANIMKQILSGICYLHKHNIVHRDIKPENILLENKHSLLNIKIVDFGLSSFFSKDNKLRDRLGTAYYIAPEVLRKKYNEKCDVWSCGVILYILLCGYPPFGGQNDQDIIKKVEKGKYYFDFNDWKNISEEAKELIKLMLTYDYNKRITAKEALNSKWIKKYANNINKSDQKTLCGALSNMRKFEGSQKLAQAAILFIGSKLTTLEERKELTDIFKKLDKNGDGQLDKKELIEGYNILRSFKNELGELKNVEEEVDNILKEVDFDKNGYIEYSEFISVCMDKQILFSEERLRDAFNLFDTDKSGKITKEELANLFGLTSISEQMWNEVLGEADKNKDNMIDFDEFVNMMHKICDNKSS
L-lactate dehydrogenase (Plasmodium falciparum (isolate CDC / Honduras)), sequence (Q27743 whole entry, looked up): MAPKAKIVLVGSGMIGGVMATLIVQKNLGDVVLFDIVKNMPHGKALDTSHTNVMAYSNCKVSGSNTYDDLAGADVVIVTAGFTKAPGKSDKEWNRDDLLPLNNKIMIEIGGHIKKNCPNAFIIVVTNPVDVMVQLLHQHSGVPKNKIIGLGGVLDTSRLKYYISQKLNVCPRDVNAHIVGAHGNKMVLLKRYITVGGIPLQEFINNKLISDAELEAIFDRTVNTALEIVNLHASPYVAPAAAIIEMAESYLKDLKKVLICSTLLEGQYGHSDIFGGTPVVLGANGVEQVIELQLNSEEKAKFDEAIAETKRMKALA
Protein kinase 7 (PK7), Plasmodium falciparum 3D7 (PF3D7_0213400), sequence (Q7YTF7 1-343): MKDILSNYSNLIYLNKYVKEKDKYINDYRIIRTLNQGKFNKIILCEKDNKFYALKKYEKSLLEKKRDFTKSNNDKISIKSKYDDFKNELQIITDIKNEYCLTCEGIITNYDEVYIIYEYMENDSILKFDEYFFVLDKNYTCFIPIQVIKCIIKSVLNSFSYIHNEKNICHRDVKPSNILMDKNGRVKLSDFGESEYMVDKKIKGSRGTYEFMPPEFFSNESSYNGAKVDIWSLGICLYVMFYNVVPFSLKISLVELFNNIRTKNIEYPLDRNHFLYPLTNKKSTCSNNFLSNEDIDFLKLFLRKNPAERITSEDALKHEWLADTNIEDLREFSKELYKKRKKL

COCCNCc1ccc(-c2cccc(CNc3ccc(OC)cc3)c2)cc1
inactive: growth inhibition [1] 2% | inhibition [2] 16% | inhibition [3] -1% | outcome [5] | outcome [6] | outcome [7] | outcome [8]
active: growth inhibition [4] 94%

O=C(NCCN1CCCCC1)c1ccc(CNC(=O)c2ccc(O)c(-c3cccc(C(F)(F)F)c3)c2)cc1
active: growth inhibition [4] 94%
inactive: growth inhibition [1] 47% | inhibition [2] 3% | inhibition [3] 1% | outcome [5] | outcome [6] | outcome [7] | outcome [8]

COc1ccc2nc(C)cc(NN=Cc3ccncc3)c2c1
inactive: inhibition [2] 6% | inhibition [3] 1% | outcome [5] | outcome [6] | outcome [7] | outcome [8]
active: growth inhibition [1] 68% | growth inhibition [4] 102%

CCC(C)c1ccc(Nc2nc(C)cc(N(CC)CCCN3CCCCC3)n2)cc1 (configuration not stated)
active: growth inhibition [1] 83% | inhibition [2] 55% | growth inhibition [4] 101%
inactive: inhibition [3] -7% | outcome [5] | outcome [6] | outcome [7] | outcome [8]

CCN(CCNc1nc(NCCc2cnc[nH]2)nc(N(CCC#N)Cc2ccccc2)n1)c1cccc(C)c1
inactive: inhibition [2] 13% | inhibition [3] -3% | outcome [5] | outcome [6] | outcome [7] | outcome [8]
active: growth inhibition [1] 92% | growth inhibition [4] 101%

CC(=O)Nc1ccc(C(=O)Nc2cccc(-c3ccc(-c4nc5ccccc5[nH]4)s3)c2)cn1
inactive: inhibition [2] 9% | inhibition [3] 2% | outcome [5] | outcome [6] | outcome [7] | outcome [8]
active: growth inhibition [1] 91% | growth inhibition [4] 101%

CC1=C(C(=O)Nc2cc3cn[nH]c3cc2F)C(c2cccc(O)c2F)CC(=O)N1 (configuration not stated)
inactive: inhibition [2] 1% | inhibition [3] -2% | outcome [5] | outcome [6] | outcome [7] | outcome [8]
active: growth inhibition [1] 98% | growth inhibition [4] 97%

O=C(c1ccc(Cl)cc1)C1CCN(CCCOc2ccc3c(c2)CCNCC3)CC1
inactive: growth inhibition [1] 23% | inhibition [3] -2% | outcome [5] | outcome [6] | outcome [7] | outcome [8]
active: inhibition [2] 78% | growth inhibition [4] 93%

Clc1ccc2c(NN=Cc3ccccc3)ccnc2c1
active: growth inhibition [1] 94% | growth inhibition [4] 100%
inactive: inhibition [2] -6% | inhibition [3] -3% | outcome [5] | outcome [6] | outcome [7] | outcome [8]

Cc1ccc(NC(=O)c2cnc(N3CCN(c4ccncc4)CC3)c(Cl)c2)cc1
active: growth inhibition [4] 94%
inactive: growth inhibition [1] 24% | inhibition [2] 25% | inhibition [3] 4% | outcome [5] | outcome [6] | outcome [7] | outcome [8]

CC(C)c1ccc(OCCCON2C(N)=NC(N)=NC2(C)C)cc1
active: growth inhibition [1] 97% | inhibition [2] 69% | growth inhibition [4] 93%
inactive: inhibition [3] 0% | outcome [5] | outcome [6] | outcome [7] | outcome [8]

COCCN(CCOC)c1ncc(-c2ccsc2)c(-c2nc(C)c(C)s2)n1
inactive: inhibition [2] 1% | inhibition [3] 5% | outcome [5] | outcome [6] | outcome [7] | outcome [8]
active: growth inhibition [1] 63% | growth inhibition [4] 96%

O=C(Nc1ccccc1)OCCOc1ccc(CC2SC(=O)NC2=O)cc1 (configuration not stated)
active: growth inhibition [4] 100%
inactive: growth inhibition [1] -6% | inhibition [2] 1% | inhibition [3] -3% | outcome [5] | outcome [6] | outcome [7] | outcome [8]

Nc1c2c(nc3ccc(NC(=O)CCCCCCc4ccccc4)cc13)CCCC2
active: growth inhibition [1] 90% | inhibition [2] 100% | growth inhibition [4] 100%
inactive: inhibition [3] 4% | outcome [5] | outcome [6] | outcome [7] | outcome [8]

CC(=O)NCCNc1nccc(N2CCc3ncnc(Nc4ccc(OCc5cccc(F)c5)c(Cl)c4)c3C2)n1
active: growth inhibition [1] 100% | growth inhibition [4] 100%
inactive: inhibition [2] 10% | inhibition [3] 5% | outcome [5] | outcome [6] | outcome [7] | outcome [8]

O=C(Nc1ccccc1N1CCOCC1)c1ncoc1-c1ccccc1C(F)(F)F
active: growth inhibition [1] 60% | growth inhibition [4] 89%
inactive: inhibition [2] -2% | inhibition [3] 7% | outcome [5] | outcome [6] | outcome [7] | outcome [8]

COc1cc2nc(NCCc3ccccc3)nc(NCc3ccc(C#N)cc3)c2cc1OC
inactive: inhibition [3] 0% | outcome [5] | outcome [6] | outcome [7] | outcome [8]
active: growth inhibition [1] 100% | inhibition [2] 52% | growth inhibition [4] 100%

Cc1cc(N[C@@H](CC(C)C)C(=O)NCCc2ccccc2)nc(NCc2ccccc2C)n1
active: growth inhibition [1] 74% | growth inhibition [4] 93%
inactive: inhibition [2] 17% | inhibition [3] 0% | outcome [5] | outcome [6] | outcome [7] | outcome [8]

CCN(CC)CCCC(C)Nc1cc(C=Cc2ccccc2Cl)nc2cc(Cl)ccc12 (configuration not stated)
inactive: inhibition [2] 0% | inhibition [3] -2% | outcome [5] | outcome [6] | outcome [7] | outcome [8]
active: growth inhibition [1] 77% | growth inhibition [4] 99%

CCCCCCSc1nnc(COc2cccc3ccccc23)n1-c1ccc(OC)cc1
inactive: inhibition [2] 19% | inhibition [3] 3% | outcome [5] | outcome [6] | outcome [7] | outcome [8]
active: growth inhibition [1] 100% | growth inhibition [4] 99%

CN(C)CCOc1ccc(-c2cc(-c3ccncc3)c(-c3ccc(Cl)c(O)c3)o2)cc1
active: growth inhibition [1] 93% | growth inhibition [4] 99%
inactive: inhibition [2] 0% | inhibition [3] -5% | outcome [5] | outcome [6] | outcome [7] | outcome [8]

COc1ccc(CNC2CCN(C)CC2)cc1-c1cccc(S(=O)(=O)NCc2ccccc2)c1
active: growth inhibition [4] 101%
inactive: growth inhibition [1] 7% | inhibition [2] 43% | inhibition [3] -1% | outcome [5] | outcome [6] | outcome [7] | outcome [8]

O=C1CCCN1CCCNCc1ccc(-c2ccc(-c3nc4ccc(C(F)(F)F)cc4[nH]3)s2)cc1
active: growth inhibition [1] 96% | growth inhibition [4] 100%
inactive: inhibition [2] 9% | inhibition [3] -4% | outcome [5] | outcome [6] | outcome [7] | outcome [8]

CCC(C)NC(=O)CN1CN(c2ccccc2)C2(CCN(C(=O)c3ccc(C(C)(C)C)cc3)CC2)C1=O (configuration not stated)
inactive: inhibition [2] -6% | inhibition [3] -4% | outcome [5] | outcome [6] | outcome [7] | outcome [8]
active: growth inhibition [1] 100% | growth inhibition [4] 101%

CC(C)CCN1CCCN(Cc2cccc(C(=O)Nc3ccc(C(C)(C)C)cc3)c2)CC1
inactive: growth inhibition [1] 1% | inhibition [2] 33% | inhibition [3] -5% | outcome [5] | outcome [6] | outcome [7] | outcome [8]
active: growth inhibition [4] 85%

O=C(NCCN1CCC(c2ncc(-c3ccccc3)o2)CC1)c1ccc(NC(=O)c2ccc(Cl)cc2)cc1
active: growth inhibition [1] 80% | growth inhibition [4] 101%
inactive: inhibition [2] 32% | inhibition [3] -7% | outcome [5] | outcome [6] | outcome [7] | outcome [8]

NCC1CCCN1Cc1ccc(-c2cccc(-c3nc4ccc(C(F)(F)F)cc4[nH]3)c2)cc1 (configuration not stated)
active: growth inhibition [1] 97% | growth inhibition [4] 99%
inactive: inhibition [2] 24% | inhibition [3] 1% | outcome [5] | outcome [6] | outcome [7] | outcome [8]

CN1CCN(c2ccnc3ccc(NC(=O)Nc4ccc5c(c4)CCC5=O)cc23)CC1
active: growth inhibition [1] 67% | growth inhibition [4] 100%
inactive: inhibition [2] 8% | inhibition [3] 0% | outcome [5] | outcome [6] | outcome [7] | outcome [8]

CCC[C@@H]([C@@H](CC1CCCCC1)C(=O)N[C@H](C(=O)Nc1nccs1)[C@@H](C)OCc1ccccc1)N(O)C=O
inactive: inhibition [3] -3% | outcome [5] | outcome [6] | outcome [7] | outcome [8]
active: growth inhibition [1] 99% | inhibition [2] 51% | growth inhibition [4] 100%

CC(C)CCNC(=O)C1Cc2c([nH]c3cc(Br)ccc23)C2(CCN(Cc3ccccc3)CC2)N1 (configuration not stated)
active: growth inhibition [4] 96%
inactive: growth inhibition [1] 45% | inhibition [2] 10% | inhibition [3] -5% | outcome [5] | outcome [6] | outcome [7] | outcome [8]

Cc1cc(NN=Cc2ccccc2Cl)c2cc(F)ccc2n1
active: growth inhibition [4] 101%
inactive: growth inhibition [1] 4% | inhibition [2] 5% | inhibition [3] -2% | outcome [5] | outcome [6] | outcome [7] | outcome [8]

CC(C)n1nc(C(=O)N2CCN(c3ccccc3)CC2)c2ccccc2c1=O
active: growth inhibition [4] 96%
inactive: growth inhibition [1] 3% | inhibition [2] 34% | inhibition [3] 0% | outcome [5] | outcome [6] | outcome [7] | outcome [8]

Cc1cc(N[C@@H](Cc2ccccc2)C(=O)NCc2cccs2)nc(NCCOc2ccccc2)n1
active: growth inhibition [4] 93%
inactive: growth inhibition [1] 31% | inhibition [2] 2% | inhibition [3] -3% | outcome [5] | outcome [6] | outcome [7] | outcome [8]

CC1CN(c2cc(=O)n(Cc3ccc(NC(=O)Nc4ccc(-c5ccccc5)cc4)cc3)cn2)CC(C)N1 (configuration not stated)
active: growth inhibition [4] 87%
inactive: growth inhibition [1] 20% | inhibition [2] 0% | inhibition [3] -1% | outcome [5] | outcome [6] | outcome [7] | outcome [8]

COc1cc(NCCCNCc2cn(Cc3cc(Br)cc(Br)c3)c3ccccc23)nc2ccccc12
inactive: inhibition [3] 4% | outcome [5] | outcome [6] | outcome [7] | outcome [8]
active: growth inhibition [1] 85% | inhibition [2] 99% | growth inhibition [4] 100%

O=C(NCCCCN1CC=C(c2ccc3c(c2OCc2ccccc2)CCCC3)CC1)c1ccc(-c2ccc(C(F)(F)F)cc2)cc1
inactive: inhibition [2] 19% | inhibition [3] -5% | outcome [5] | outcome [6] | outcome [7] | outcome [8]
active: growth inhibition [1] 82% | growth inhibition [4] 97%

CCCN1CCN(c2cc(S(=O)(=O)Nc3ccc(C(=O)NCc4cccc(C(F)(F)F)c4)cc3)ccc2OC)CC1
active: growth inhibition [4] 92%
inactive: growth inhibition [1] 8% | inhibition [2] 27% | inhibition [3] -3% | outcome [5] | outcome [6] | outcome [7] | outcome [8]

CC(C)[C@H](NC(=O)c1ccc(O)c(-c2ccc(Cl)c(Cl)c2)c1)C(=O)NCCN1CCCC1
active: growth inhibition [1] 83% | growth inhibition [4] 98%
inactive: inhibition [2] 4% | inhibition [3] 4% | outcome [5] | outcome [6] | outcome [7] | outcome [8]

CCCC(C)Nc1nc(C)cc(N[C@@H](CC(C)C)C(=O)NCc2cccc(F)c2)n1 (some centres not stated)
inactive: inhibition [2] 1% | inhibition [3] 0% | outcome [5] | outcome [6] | outcome [7] | outcome [8]
active: growth inhibition [1] 63% | growth inhibition [4] 96%
